Measured values taken from PubChem BioAssay (Tox21).
Values joined by “and” are separate entries in the source; they are usually repeats but may differ in a detail not shown here. Identical values can stand only once. Records with an inconclusive call do not appear. Where a call stands in place of a potency, no number is given. Where a structure was tested more than once in an assay, its records may differ in their call. Active and inactive are the calls of the source. The call rests on the fitted dose curve; in most records, active means well fitted curve in the direction sought with a large enough effect in the repeat runs; inconclusive means weak or mixed curves; inactive means no such curve, though single readings can be large; an effect the other way counts as inactive or inconclusive.

Key:
[1] = qHTS RealTime-Glo MT Cell Viability Assay in HepG2 cells - 40 hour (AID 1224870); further: nearly all actives have a fitted effect of over 50% in size
Outline: (§1)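 HepG2 cells mixed with RealTime-Glo MT reagents (NanoLuc plus cell-permeant prosubstrate) were seeded at 600 cells/well, incubated 5 h at 37 C/5% CO2, then pinned with compounds in DMSO; nonlytic luminescence tracked viability during 40 h treatment.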

[2] = qHTS RealTime-Glo MT Cell Viability Assay in HEK293 cells - 16 hour (AID 1224872); further: top concentration of the series differs between compounds; nearly all actives have a fitted effect of over 50% in size
Outline: (§2)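 Tox21 10K qHTS, HEK293, 600 cells/well, RealTime-Glo reagent co-dispensed with cells; 5 h preincubation, compound by pintool, 37 C, luminescence at 0–40 h.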

[3] = qHTS RealTime-Glo MT Cell Viability Assay in HepG2 cells - 8 hour (AID 1224873); further: nearly all actives have a fitted effect of over 55% in size
Outline: as §1

[4] = qHTS RealTime-Glo MT Cell Viability Assay in HEK293 cells - 40 hour (AID 1224874); conditions: RealTime-Glo luminescence; max response: stronger effect = lower value; further: nearly all actives have a fitted effect of over 50% in size; further: potency means the concentration at half of the fitted maximal effect
Outline: (§3)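 Luminescence readout at each listed time point; HEK293, 600 cells/well, RealTime-Glo MT reagent added with cells; compounds pinned (23 nL in DMSO) after 5 h at 37 C; continuous culture at 37 C.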

[5] = A CellTox Green Cytotoxicity Assay to monitor cytotoxicity in HEK293 cells - 24 hour (AID 1224875); further: series mostly up to about 77 µM; nearly all actives have a fitted effect of over 45% in size
Outline: (§4)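 Read-out: fluorescence of a cell-impermeant cyanine dye staining DNA of dead cells, proportional to cytotoxicity. HEK293, 600 cells/well with reagent, compound (23 nL DMSO) added after 5 h; reads at 0, 8, 16, 24, 32, 40 h.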

[6] = A CellTox Green Cytotoxicity Assay to monitor cytotoxicity in HepG2 cells - 16 hour (AID 1224876); further: nearly all actives have a fitted effect of over 45% in size
Outline: (§5)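 HepG2, 600 cells/well premixed w/ CellTox Green; 5 h settle, 37 C/5% CO2; pintool cpd add (DMSO); 37 C, 40 h; fluorescence read at 0, 8, 16, 24, 32, 40 h.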

[7] = qHTS RealTime-Glo MT Cell Viability Assay in HepG2 cells - 32 hour (AID 1224877); further: nearly all actives have a fitted effect of over 55% in size
Outline: (§6)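 Cells + NanoLuc/prosubstrate dispensed (600 cells/well) → 5 h at 37 C/5% CO2 → compounds in DMSO transferred → 40 h incubation at 37 C, luminescence read at 0, 8, 16, 24, 32, 40 h.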

[8] = A CellTox Green Cytotoxicity Assay to monitor cytotoxicity in HepG2 cells - 24 hour (AID 1224878); further: nearly all actives have a fitted effect of over 45% in size
Outline: as §5

[9] = A CellTox Green Cytotoxicity Assay to monitor cytotoxicity in HepG2 cells - 40 hour (AID 1224879); further: nearly all actives have a fitted effect of over 40% in size; further: potency means the concentration at half of the fitted maximal effect
Outline: as §5

[10] = qHTS RealTime-Glo MT Cell Viability Assay in HEK293 cells - 0 hour (AID 1224880); further: top concentration of the series differs between compounds; nearly all actives have a fitted effect of over 45% in size
Outline: as §3

[11] = A CellTox Green Cytotoxicity Assay to monitor cytotoxicity in HEK293 cells - 32 hour (AID 1224881); further: nearly all actives have a fitted effect of over 40% in size; further: potency means the concentration at half of the fitted maximal effect
Outline: as §4

[12] = A CellTox Green Cytotoxicity Assay to monitor cytotoxicity in HepG2 cells - 0 hour (AID 1224882); further: nearly all actives have a fitted effect of over 35% in size
Outline: as §5

[13] = A CellTox Green Cytotoxicity Assay to monitor cytotoxicity in HepG2 cells - 32 hour (AID 1224883); further: nearly all actives have a fitted effect of over 50% in size; further: potency means the concentration at half of the fitted maximal effect
Outline: as §5

[14] = A CellTox Green Cytotoxicity Assay to monitor cytotoxicity in HEK293 cells - 8 hour (AID 1224884); further: nearly all actives have a fitted effect of over 35% in size; further: potency means the concentration at half of the fitted maximal effect
Outline: as §4

[15] = qHTS RealTime-Glo MT Cell Viability Assay in HepG2 cells - 16 hour (AID 1224885); further: nearly all actives have a fitted effect of over 50% in size
Outline: as §6

[16] = qHTS RealTime-Glo MT Cell Viability Assay in HEK293 cells - 24 hour (AID 1224886); further: nearly all actives have a fitted effect of over 50% in size; further: potency means the concentration at half of the fitted maximal effect
Outline: as §2

[17] = qHTS RealTime-Glo MT Cell Viability Assay in HEK293 cells - 8 hour (AID 1224887)
Outline: as §3

[18] = A CellTox Green Cytotoxicity Assay to monitor cytotoxicity in HEK293 cells - 16 hour (AID 1224888); further: nearly all actives have a fitted effect of over 35% in size
Outline: as §4

[19] = qHTS RealTime-Glo MT Cell Viability Assay in HepG2 cells - 0 hour (AID 1224889); further: nearly all actives have a fitted effect of over 50% in size
Outline: as §6

[20] = A CellTox Green Cytotoxicity Assay to monitor cytotoxicity in HEK293 cells - 40 hour (AID 1224871); further: nearly all actives have a fitted effect of over 45% in size; further: potency means the concentration at half of the fitted maximal effect
Outline: as §4

Nc1ccc(Cl)c(Cl)c1
Potency [1]: inactive
Potency [2]: inactive
Potency [3]: inactive
max response [4]: 0.648% (inactive)
Potency [5]: inactive
Potency [6]: inactive
Potency [7]: inactive
Potency [8]: inactive
Potency [9]: inactive
Potency [10]: inactive
Potency [11]: inactive
Potency [12]: inactive
Potency [13]: inactive
Potency [14]: inactive
Potency [15]: inactive
Potency [16]: inactive
Potency [17]: inactive
Potency [18]: inactive
Potency [19]: inactive

Cc1c(COC(=O)[C@@H]2[C@H](/C=C(\Cl)C(F)(F)F)C2(C)C)cccc1-c1ccccc1
Potency [1]: inactive
Potency [20]: inactive
Potency [3]: inactive
Potency [4]: 19.1 µM (active)
Potency [5]: inactive
Potency [6]: inactive
Potency [7]: inactive
Potency [8]: inactive
Potency [9]: inactive
Potency [10]: inactive
Potency [11]: inactive
Potency [12]: inactive
Potency [13]: inactive
Potency [14]: inactive
Potency [15]: inactive
Potency [16]: 21.4 µM (active)
Potency [17]: inactive
Potency [18]: inactive
Potency [19]: inactive

CCc1cccc(CC)c1N(COC)C(=O)CCl
Potency [1]: inactive
Potency [2]: inactive
Potency [3]: inactive
max response [4]: -25.5% (inactive)
Potency [5]: inactive
Potency [6]: inactive
Potency [7]: inactive
Potency [8]: inactive
Potency [9]: inactive
Potency [10]: inactive
Potency [11]: inactive
Potency [12]: inactive
Potency [13]: inactive
Potency [14]: inactive
Potency [15]: inactive
Potency [16]: inactive
Potency [17]: inactive
Potency [18]: inactive
Potency [19]: inactive

Oc1c(Cl)c(Cl)c(Cl)c(Cl)c1Cl
Potency [1]: inactive
Potency [20]: inactive
Potency [2]: inactive
Potency [3]: inactive
Potency [5]: inactive
Potency [6]: inactive
Potency [7]: inactive
Potency [8]: inactive
Potency [9]: inactive
Potency [10]: inactive
Potency [11]: inactive
Potency [12]: inactive
Potency [13]: inactive
Potency [14]: inactive
Potency [16]: inactive
Potency [17]: inactive
Potency [18]: inactive
Potency [19]: inactive

C#C[C@]1(O)CC[C@H]2[C@@H]3CCC4=CC(=O)CC[C@]4(C)[C@H]3CC[C@@]21C
Potency [1]: inactive
Potency [20]: 49 µM (active)
Potency [2]: inactive
Potency [3]: inactive
max response [4]: -4.36% (inactive) and -16.3% (inactive)
Potency [6]: inactive
Potency [7]: inactive
Potency [8]: inactive
Potency [10]: inactive
Potency [11]: 49 µM (active)
Potency [12]: inactive
Potency [13]: inactive
Potency [14]: inactive
Potency [15]: inactive
Potency [16]: inactive
Potency [17]: inactive
Potency [18]: inactive

COP(=O)(OC)OC
Potency [1]: inactive
Potency [20]: inactive
Potency [2]: inactive
Potency [3]: inactive
max response [4]: 4.65% (inactive)
Potency [5]: inactive
Potency [6]: inactive
Potency [7]: inactive
Potency [8]: inactive
Potency [9]: 19.7 µM (active) and inactive
Potency [10]: inactive
Potency [11]: inactive
Potency [12]: inactive
Potency [13]: 24.7 µM (active) and inactive
Potency [14]: 39.2 µM (active) and inactive
Potency [16]: inactive
Potency [17]: inactive
Potency [18]: inactive
Potency [19]: inactive

Clc1nc(Cl)nc(Cl)n1
Potency [1]: inactive
Potency [20]: inactive
Potency [2]: inactive
Potency [3]: inactive
max response [4]: 10.8% (inactive) and -11.8% (inactive)
Potency [5]: inactive
Potency [6]: inactive
Potency [7]: inactive
Potency [8]: inactive
Potency [9]: inactive
Potency [10]: inactive
Potency [11]: inactive
Potency [12]: inactive
Potency [13]: inactive
Potency [14]: inactive
Potency [16]: inactive
Potency [17]: inactive
Potency [18]: inactive
Potency [19]: inactive

O=P(Oc1ccccc1)(Oc1ccccc1)Oc1ccccc1
Potency [1]: inactive
Potency [2]: inactive
Potency [3]: inactive
max response [4]: -17.9% (inactive) and -13.8% (inactive)
Potency [5]: inactive
Potency [6]: inactive
Potency [7]: inactive
Potency [8]: inactive
Potency [9]: inactive
Potency [10]: inactive
Potency [11]: inactive
Potency [12]: inactive
Potency [13]: inactive
Potency [14]: inactive
Potency [15]: inactive
Potency [16]: inactive
Potency [17]: inactive
Potency [18]: inactive
Potency [19]: inactive

CCOCN(C(=O)CCl)c1c(C)cccc1CC
Potency [1]: inactive
Potency [2]: inactive
Potency [3]: inactive
max response [4]: -23.6% (inactive) and -0.0681% (inactive)
Potency [5]: inactive
Potency [6]: inactive
Potency [7]: inactive
Potency [8]: inactive
Potency [9]: inactive
Potency [10]: inactive
Potency [11]: inactive
Potency [12]: inactive
Potency [13]: inactive
Potency [14]: inactive
Potency [15]: inactive
Potency [16]: inactive
Potency [17]: inactive
Potency [18]: inactive
Potency [19]: inactive

CC(O)CCO (stereo unspecified)
Potency [1]: inactive
Potency [2]: inactive
Potency [3]: inactive
max response [4]: -0.607% (inactive) and 26.7% (inactive)
Potency [5]: inactive
Potency [6]: inactive
Potency [7]: inactive
Potency [8]: inactive
Potency [9]: inactive
Potency [10]: inactive
Potency [11]: inactive
Potency [12]: inactive
Potency [13]: inactive
Potency [14]: inactive
Potency [15]: inactive
Potency [16]: inactive
Potency [17]: inactive
Potency [18]: inactive
Potency [19]: inactive

CC(C)(c1cc(Cl)c(O)c(Cl)c1)c1cc(Cl)c(O)c(Cl)c1
Potency [1]: inactive
Potency [2]: inactive
Potency [3]: inactive
max response [4]: -12.2% (inactive) and -31.9% (inactive)
Potency [5]: inactive
Potency [6]: inactive
Potency [7]: inactive
Potency [8]: inactive
Potency [9]: inactive
Potency [10]: inactive
Potency [11]: inactive
Potency [12]: inactive
Potency [13]: inactive
Potency [14]: inactive
Potency [15]: inactive
Potency [16]: inactive
Potency [17]: inactive
Potency [18]: inactive
Potency [19]: inactive
